High-throughput results: PubChem, several laboratories
eIF4H FP inh – human eIF4H binding inhibitors, primary screen, translation initiation inhibitor project, biochemical, uHTS, fluorescence polarization. 290,000 compounds, 0.94% hits. inhibition, % at 35 µM. eIF4H fluorescence polarization binding assay;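 note: calls also rest on retests at 20 µM and on dose response follow-up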
PABP FP inh – PABP poly(A) RNA binding inhibitors, primary screen, biochemical, fluorescence polarization, uHTS; 290,000 compounds, 1% hits; inhibition, % at 35 µM; AID 2014, 2009; Polyadenylate-binding protein 1 (Homo sapiens), P11940;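 note: calls also rest on retests at 20 µM and on dose response follow-up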
PABP1 MLLE inh – inhibitors of PABP1 MLLE–PAM2 peptide binding, primary screen, biochemical, fluorescence polarization, FITC-PAM2, GST-MLLE. 360,000 compounds, 0.36% hits. Polyadenylate-binding protein 1 (Homo sapiens), P11940. inhibition, % at 20 µM. AID 588489, 2011; in the data active = inhibition above about 35%, passing the limit was not always enough;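 note: plate controls were DMSO wells with GST-MLLE for no effect and wells lacking GST-MLLE protein for full effect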
eIF4E 4G PPI – eIF4E–eIF4G protein interaction inhibitors, primary screen, biochemical, uHTS, TR-FRET, eIF4GI fragment | Eukaryotic translation initiation factor 4E (Mus musculus) + Eukaryotic translation … | TR-FRET eIF4E-eIF4GI(517-606) binding, 2 h | inhibition, % at 21.7 µM | 220,000 compounds, 0.37% hits | AID 782, 2007;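 active = inhibition above about 30%, limit read from the data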;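 note: 0% = full FRET control wells and 100% = background wells lacking eIF4GI fragment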
PERK inhibitor – block of dimerizer-induced PERK translation repression, primary screen, PERK inhibitor project, CHO PERK-DD cells, SEAP luminescence, HTS; 220,000 compounds, 0.17% hits; Eukaryotic translation initiation factor 2-alpha kinase 3 (Homo sapiens), Q9NZJ5; CHO PERK-DD fusion, SEAP luminescence translation reporter; inhibition, % at 5.6 µM; AID 1416, 2008;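 active = inhibition above the mean inhibition of all tested compounds plus 3 SD, set separately per screening campaign, cut at about 2.9% in these data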;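 note: PERK kinase domain activated by AP20187 dimerizer at 100 nM; 0% = DMSO with dimerizer and 100% = rapamycin at 8.4 µM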
The depositor's hits bear a star; ? = inconclusive; . = no result given; [ ] = dose if it differs, or a comment. This is a sample that favours compounds with a hit; in the whole collection about 1.6% have one here. Unless noted, the rule behind the calls is not given here.

SMILES | eIF4H FP inh | PABP FP inh | PABP1 MLLE inh | eIF4E 4G PPI | PERK inhibitor
COc1ccc(C2NC3=C(CCC3)C3(C#N)C4(N=C(N)C23C#N)OCCO4)cc1 (stereo not drawn) | 71.5* | 64.3* | -18.7 | 0.5 | 1.0
CC(Oc1ccc(Cl)cc1Cl)c1ccnc2nc(N3CCOCC3)nn12 (stereo not drawn) | -1.3 | 1.1 | 1.3 | -5.1 | 0.7
Cc1ccc(-n2c(C)cc(/C=N/Nc3ccc([N+](=O)[O-])cn3)c2C)cc1 | -8.4 | 0.6 | -138.6 | 34.7*[fluorescence artefact?] | -0.9
CCOc1ccccc1-c1nc(-c2ccc(NC(=O)Cc3ccccc3OC)cc2)no1 | 53.7* | 8.4* | -13.1 | 4.1 | -0.1
NC(=O)C1CCN(C(=O)COc2ccc3ccccc3c2)CC1 | -7.7 | -0.4 | -14.0 | -4.7 | 0.1
CC(C)N=c1scc(-c2ccco2)n1/N=C/c1ccc(O)c(O)c1 | -13.1 | -3.3 | -18.5 | -3.4 | -0.7
CC(=O)OCCNc1cc(SCc2ccco2)c2nonc2c1[N+](=O)[O-] | 96.4 | 41.7 | 36.7 | 3.2 | -0.8
CN(Cc1c(C(=O)N/N=C/c2c(F)cccc2Cl)nnn1-c1nonc1N)c1ccccc1 | -16.5 | 0.5 | -8.2 | . | .
N=C1/C(=C/c2ccco2)C(=O)N=C2SC(CC(=O)N3CCCC3)=NN12 | 78.6* | 48.2* | -3.6 | . | .
O=C(COC(=O)c1cncc(Br)c1)NCc1ccco1 | 97.1* | 50.3* | 6.8 | -7.2 | 0.1
C=CCNc1nc(C(=O)OCC(=O)Nc2cccc(SC)c2)cs1 | . | . | 17.4 | . | .
COc1ccc(NC(=O)c2ccc(-n3cncn3)c([N+](=O)[O-])c2)cc1 | 9.9 | 92.5* | 9.3 | -1.9 | 0.4
CCC(C(=O)O/N=C(\N)c1ccc(Cl)cc1)c1ccccc1 (stereo not drawn) | -8.9 | -0.8 | -0.8 | 2.3 | 0.5
COc1cc(C(=O)NNC(=S)NC(=O)c2ccc(Cl)cc2)cc(OC)c1OC | 11.5* | 90.9 | 15.9 | 5.6 | 0.6
O=C1CCC(=O)N1c1ccc(-c2nc3ccccc3s2)cc1 | 61.3* | -0.2 | 2.3 | 0.7 | -0.2
CCOC(=O)C1=C(C)NC(=S)NC1c1ccc(OC(=O)c2ccco2)cc1 (stereo not drawn) | 9.4 | -4.0 | -140.3 | 2.5 | 0.1
CN(Cc1ccccc1NCC(=O)Nc1ccccc1C#N)C1CCCCC1 | -2.1 | 13.1 | -9.5 | -2.0 | 1.2
COc1ccc(CC(=O)Nc2ccc(-c3ccc4nnc(C)n4n3)cc2)cc1OC | 2.1 | 0.7 | 3.0 | -4.0 | 1.1
CC(=O)c1cccc(S(=O)(=O)N2CCN(CCOc3ccccc3)CC2)c1 | . | . | 43.7* | . | .
CCOC(=O)C1=C(C)NC(SC)=C(C#N)C1CC(C)C (stereo not drawn) | -1.7 | 3.9 | 13.4 | 44.1* | -1.3
Cc1nonc1NC(=O)CSc1nc2ccccc2o1 | 83.3* | 72.2* | 2.5 | . | .
O=C(CCCc1ccccc1)Nc1ccccn1 | 0.8 | 52.3* | 3.0 | 2.1 | 1.3
CC(=O)Nc1ccc2cc3ccc(NC(C)=O)cc3nc2c1 | 77.0* | 69.6* | 113.0 | 11.4 | 1.1
Cc1cc(=O)oc2c(CN3CCC(C)CC3)c(O)c(Cl)cc12 | ? | ? | 51.2* | -4.9 | -0.7
CC(=O)C1=C(C)NC(SCC(N)=O)=C(C#N)C1CC(C)C (stereo not drawn) | 14.0 | 2.3 | 12.3 | -4.0 | 1.6
SMILES | eIF4H FP inh | PABP FP inh | PABP1 MLLE inh | eIF4E 4G PPI | PERK inhibitor
CCN(CC)c1ccc(/C=N/Nc2nn[nH]n2)cc1 | 50.6* | 9.2* | -123.1 | 1.6 | -0.8
Cc1cc(C)c(NC(=O)NC(=O)c2ccc(F)cc2)c(C)n1 | 76.5* | 60.2* | 3.8 | -3.9 | -1.2
Cc1ccc(NC(=O)CSc2nc(-c3ccco3)nc3cc(=O)[nH]n23)c(Cl)c1 | 85.7* | 56.4* | -4.1 | . | .
CCCCCCC1NC(C(=O)O)CS1 (stereo not drawn) | -1.5 | -7.4 | 38.0* | . | -0.9
COc1ccc(CNC(=O)C(c2ccco2)N(C(=O)Cc2cccs2)c2cccnc2)cc1 (stereo not drawn) | 76.8* | 26.3 | 6.4 | 4.1 | 0.4
N#CC1=C2N=C(N)c3c(sc4c3CCCCC4)N2C2=C(C(=O)CCC2)C1c1ccccc1 (stereo not drawn) | 49.9 | 29.9 | -10.7 | -50.3 | -0.6
COC(=O)C1=C(C(=O)OC)SC(=C2C(=S)C(C)(C)N(C(=O)C3CC3)c3ccccc32)S1 | -14.5 | 0.0 | 39.5* | 10.5 | 0.1
